# Data reported in PubChem BioAssay AID1347426 (Functional Genomics Laboratory (NCATS/FGL), 2020).
# Screen size: about 31,000 sequences; about 1,400 (4.5%) were called active. Only a selection was taken, and actives are over-represented in it overall. A number with no mark means an inactive call.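 How the source made its calls: active means median seed-adjusted z-score above 1 or below -1; inactive means the rest.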
# Assay: Novel Modifiers of Survival Motor Neuron (SMN) Protein: Gene Identification via Genome-wide siRNA Screen;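 further: luminescence tracks full-length SMN protein made from the SMN2 reporter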
# Conditions: HEK293T SMN2-luciferase reporter, siRNA knockdown, 72 h; actives lie on both sides
# Procedure, shortened: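 Each of three siRNAs per gene is reverse-transfected (1 pmol) into reporter HEK293T cells whose luciferase output tracks SMN protein level. After 72 h culture, ONE-Glo luminescence is control-normalized, log10-transformed and MAD-standardized; Common Seed Analysis deprioritizes seed-driven hits.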
row,Sequence,median seed-adjusted z-score
1,GACCCAUGGUAAAAUGCAATT against TWIST1,-0.159
2,GGCCUUACGGGUGUAGUAATT against ZNF419,0.0405
3,GCAGCUAUUUGUCUCCGAATT against USP43,0
4,GCAUUUGAGCAUGAAAAUATT against VPS29,-0.408
5,CUGUCGCUGUCUGACCAGATT against ESRRA,-0.833
6,CAACAACUGCUACCAAGAUTT against SLC6A4,1.43 (active)
7,GUUACUUCCGAAUCCAUGATT against ZNF627,0.204
8,ACACGUUGGAAGUAGCUGATT against OTUD4,0.167
9,ACGACUGCCUGGUCUUAAATT against ADAP2,-1.1 (active)
10,GGAACUUACGAUGCAGGAATT against GALNT13,-0.0149
11,GAGAGUGCCUUACACCAAATT against HOXD13,0.116
12,CCACUCCAUUGAAGAUGUATT against SREBF1,-0.0469
13,CAGCUGUACCGAUUAAGCATT against MEP1A,0.209
14,CCCUCACCGUGCAUGAGAATT against ZNF74,1.17 (active)
15,GAGUGUACCUGGAAUGUCUTT against ARNTL2,0.102
16,GCAUGCUCAUGGGUUACAATT against ZNF451,0
17,GGUGCUGGAGUUAAUCUUATT against TP53I3,0.244
18,CCUAUUCCCGAAGCCGUUATT against PLAUR,-0.118
19,GCCUUGAUCAAGUAACAGATT against PARD6B,0.315
20,UGCCCGCUGUAGAUGAGAATT against APOC2,-0.0599
21,GAGUCGAGAAGAUAAUGGATT against RABGEF1,0.278
22,CCUCAUGCCUUAAUGAUCATT against ZNF561,-0.00904

row,Sequence,median seed-adjusted z-score
1,CCAUCCCAAAUUUACAACATT against SARS2,0.524
2,CCAGAUCAGUCCUAGCUUATT against GLIS3,-0.00906
3,CCUUCGAGCUGCUAUUAAUTT against TLR10,-0.363
4,CAACGAAAAUCUAAAUGCATT against HMMR,0.389
5,GGCUUUCAUUGAGCAGGAATT against ATP6V1E2,-0.162
6,GGACAAAUUUUGGAGAGAATT against COG2,0.791
7,GAGGUUCCCUAAUUUCCAATT against HIF1AN,-0.0315
8,GGGAUUAUCUUGCUUCCAATT against LPCAT2,0
9,GACCCGGUAUAUGAACUCATT against UCP3,1.23 (active)
10,CAGAUUACGUGGAACAGGATT against EFTUD2,-1.25 (active)
11,GCACCUUUAGGCGAAGGAATT against SENP6,-1.03 (active)
12,CAGUGAGAGUUUCAUCUUUTT against PKD1L2,-1.17 (active)
13,GCACAGGACAGACAGGCUATT against SRC,-0.0246
14,AGCUCAACGUGCUGGAUUATT against PIP5KL1,-0.819
15,GCAUGAUCGGGAGGGUUUATT against PPID,-0.206
16,CGUUCGGAAUAACUGAAAUTT against GNG7,-0.205
17,CAUGGACGAGAUCAAGGAATT against AGXT,0.017
18,GCAGAUCUCAUGUCCUCUATT against FPGS,-0.853
19,AGAUGUGAAGCUCAAAUUATT against ETV7,-0.00772
20,GACUUGAAGAUGCUAAUCATT against TIPIN,0
21,GAGACCUAAUGUUUCAUAUTT against PRKCI,0.386
22,CCAUCAAAAUCGCAGACUUTT against DDR1,-0.166

row,Sequence,median seed-adjusted z-score
1,AGUUGUUGGAAUGACCUUATT against CLEC5A,-1.07 (active)
2,GAUUAUACAUAUUUCGCAATT against BRCA2,0
3,CGAAUCUCAUGUUCAGGAATT against LPA,-0.321
4,GUGUAAAACUUGUCAGCGATT against WT1,0.236
5,GGAAGGAUCAAACUACAAATT against AATF,0.182
6,GCUCUUGGAUUAAAAGGUATT against STAR,0.478
7,GCAACUACUUCCGAUCUAATT against KIF17,-0.151
8,GGUAAUAAAUGGGUUGGAATT against PTGR2,0.14
9,UGGACAUUCUUGCACCCAATT against CHTF18,0.371
10,CAACAGAAUAUGCCGUAUATT against SNRPA1,-2.71 (active)
11,CGAUGAAGGGUUCCGAUUATT against CR1,0.143
12,CUCCUACAGUGCUAUCAGATT against ENPP2,-0.305
13,GCACUUGUAAGAACUGGUATT against POSTN,-0.45
14,AGGACCAAAUGUCAAUUUATT against IL1RN,0.283
15,GGAAGAACAUGACAACCAATT against IFIT1,-0.489
16,GCAAGGUUUAAUGAACAAATT against GTF2E1,1.76 (active)
17,GAUUGUCAAUGGGUGUAUUTT against AOF1,-0.211
18,CGAUGGACUAAGUAAUAUATT against KPNA4,0.457
19,CAGCAGACGUAAAAAUUCATT against MSX2,-0.406
20,CCUGCAAGCUGUCAACUUUTT against PRKACA,-0.137
21,CAGGUGCUUCGUUUCCUGATT against ARHGAP1,-1.14 (active)
22,GGCUCGAGAUUUAUACGAUTT against HECTD1,-0.0588

row,Sequence,median seed-adjusted z-score
1,GGCUCUUCAAGGCUAUGAATT against ANXA6,-1.01 (active)
2,GCAUCGUCAAGGAUUGGAATT against ACTR1A,1.28 (active)
3,GGAGGAACUCGAAUCAUUUTT against EIF4EBP2,0.517
4,GGCUUCUUCUCGUGCAUCATT against KCNK3,0
5,UCGAUGUACUGGAGACGGATT against NUCB1,0.232
6,UGCUCAGCAGUACAACGUATT against SYN1,-0.458
7,CCAUCGCCUUGAAGGAGAATT against RNF31,-0.687
8,CCCUCAAUUUGGUCUGUUUTT against SPINK2,-0.431
9,GCUGGUUAGGAACCGCUCATT against ZNF579,-0.0604
10,CCUCAUGACUUCGCAAAUATT against COPB1,-0.839
11,GGAACUCAUUAUACAAUGATT against CLCN3,-0.0801
12,CAGUGAUGGUUAAGAACGATT against A2M,-1.96 (active)
13,UCAUCGAACUGAAUACCAATT against STARD3,-0.314
14,CCGGGACAGUGACAUCAUATT against ENDOD1,-0.138
15,GGGAGACCUCGAUCGUGAATT against RASA4,-1.11 (active)
16,GCCUUUCAGCAUGCGGUUATT against GDPD1,0.527
17,GCAAUUUGCUGUUGCCGAATT against RHBDD1,0.00277
18,GGCUGUCUGCUGUACGAGATT against NEK6,-0.674
19,UGAUGCCUGUGAUACACUATT against NEU1,-0.425
20,GGAUAGUGAUGAUGUCUAUTT against GPR98,-0.509
21,GCAUCGCAAGAGCUGCAAATT against DPYD,-0.112
22,GCUCAAAGGUCUCACCUGCTT against SLC35A2,1.06 (active)

row,Sequence,median seed-adjusted z-score
1,CCCUGCUCCUCACUCAUUUTT against KRTAP5-5,-1.07 (active)
2,CCAUGAGUGUGACUCUCAATT against ZNF599,0.0896
3,CAAUAUGAAGGUCGAAUUATT against TPR,-1.03 (active)
4,GCGUGACAGUGAUCCUGUATT against SLC27A5,0.441
5,GAUUGCAUAUUACAAACGATT against GIN1,-0.0585
6,CUCCUGCCUUGAGCCCUUATT against GFRA4,-1.59 (active)
7,CAUUCGUUCUUACAAGGAATT against FMNL3,0.481
8,GUUGAUAAGUUUUACCGAUTT against ADAM19,0.0996
9,GAAAUAUACUUCAGAUUCATT against SP2,-0.617
10,GGACCCAGUAUUUCAGGAATT against SFXN4,-0.174
11,GUACAGCUCUUAUCGUUCATT against PPRC1,0
12,GCGUAAUUUGGACCUCUUUTT against ZDHHC21,0.216
13,CAAGUGCGAUAUCACCUUATT against IL4,-0.192
14,AGAUUUAUCUUGAAGCUGATT against ARL4D,-0.523
15,GAAUGGUCCUAAAACACCATT against NFE2L2,-0.596
16,CGAUAAACUCAGACCAGAATT against IDE,-0.081
17,CGGAUUGUCUAUUGCAUCATT against CALCRL,0.28
18,GGCUCUACGGUUUCAAGAUTT against CSNK2B,-1.62 (active)
19,GGAUGAUGAGUACUCUGAATT against COL7A1,1.08 (active)
20,CCAGUGUCAUAAACCUGUATT against NUDT4,-0.0306
